Key:
Experiment in all cases: DAPPL (digital affinity profiling via proximity ligation, sequencing); 10 mM Tris-HCl pH 7.5, 50 mM NaCl, 1 mM DTT, 4% glycerol, room temperature, 30 min; GST-TFs on glutathione beads, 16-mer random dsDNA library, 0.1% formaldehyde crosslink after washing; high values mean tight binding
[1] = target: T1, FLI1 (Homo sapiens, UniProt Q01543 1-452); conditions: protein: recombinant; tags: N-terminal GST; dsDNA, one strand shown
T1 sequence: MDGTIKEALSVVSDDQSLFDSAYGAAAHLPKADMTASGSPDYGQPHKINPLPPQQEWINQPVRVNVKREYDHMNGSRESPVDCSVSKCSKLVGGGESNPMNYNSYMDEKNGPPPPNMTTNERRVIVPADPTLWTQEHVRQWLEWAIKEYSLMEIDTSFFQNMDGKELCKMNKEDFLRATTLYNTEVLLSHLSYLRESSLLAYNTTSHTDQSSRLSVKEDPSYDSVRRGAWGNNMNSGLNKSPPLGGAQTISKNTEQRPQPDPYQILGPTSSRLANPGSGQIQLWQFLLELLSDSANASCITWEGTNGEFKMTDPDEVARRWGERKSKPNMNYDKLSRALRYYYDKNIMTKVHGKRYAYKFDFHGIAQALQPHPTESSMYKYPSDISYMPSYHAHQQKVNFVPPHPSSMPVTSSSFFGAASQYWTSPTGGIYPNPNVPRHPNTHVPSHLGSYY
In short: (§1)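 Human transcription factors were made in yeast as GST fusions, captured on glutathione beads and barcoded with DNA. With a tag-only sample included, the pool was incubated with 200 nmole of a random double-stranded 16-mer DNA library in Tris/NaCl/DTT/glycerol buffer at room temperature for 30 min, then crosslinked with 0.1% formaldehyde after washing, ligated by proximity, amplified and sequenced. For binding signal, each hexamer's read frequency for a factor is divided by its frequency for the tag-only sample.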

[2] = target: T2, ELK1 (Homo sapiens, UniProt P19419 1-428); conditions: protein: recombinant; tags: N-terminal GST; dsDNA, one strand shown
T2 sequence: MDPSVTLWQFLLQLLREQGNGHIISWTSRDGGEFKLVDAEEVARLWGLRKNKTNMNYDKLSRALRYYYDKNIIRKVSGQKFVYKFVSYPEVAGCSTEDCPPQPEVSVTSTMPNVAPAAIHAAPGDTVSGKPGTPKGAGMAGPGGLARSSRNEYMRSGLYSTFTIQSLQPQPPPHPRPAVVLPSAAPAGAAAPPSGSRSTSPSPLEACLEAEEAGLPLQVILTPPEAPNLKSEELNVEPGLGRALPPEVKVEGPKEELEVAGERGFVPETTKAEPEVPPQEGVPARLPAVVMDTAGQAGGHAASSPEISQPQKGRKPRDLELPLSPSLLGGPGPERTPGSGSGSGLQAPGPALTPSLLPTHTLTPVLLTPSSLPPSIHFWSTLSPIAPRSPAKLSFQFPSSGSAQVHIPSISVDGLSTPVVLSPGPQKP
In short: as §1

[3] = target: T3, GABPA (Homo sapiens, UniProt Q06546 1-454); conditions: protein: recombinant; tags: N-terminal GST; dsDNA, one strand shown
T3 sequence: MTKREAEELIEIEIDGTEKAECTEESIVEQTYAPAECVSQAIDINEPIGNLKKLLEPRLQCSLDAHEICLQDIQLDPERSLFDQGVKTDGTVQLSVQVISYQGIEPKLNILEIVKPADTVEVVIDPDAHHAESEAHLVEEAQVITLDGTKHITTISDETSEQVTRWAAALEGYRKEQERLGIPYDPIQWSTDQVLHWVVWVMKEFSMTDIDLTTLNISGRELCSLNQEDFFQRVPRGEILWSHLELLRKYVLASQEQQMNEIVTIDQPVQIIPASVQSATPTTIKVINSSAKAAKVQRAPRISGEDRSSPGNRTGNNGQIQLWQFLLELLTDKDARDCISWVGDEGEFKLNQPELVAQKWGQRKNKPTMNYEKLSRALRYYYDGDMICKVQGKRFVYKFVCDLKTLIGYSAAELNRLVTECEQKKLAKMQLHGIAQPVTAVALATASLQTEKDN
In short: as §1

[4] = target: T4, ERG (Homo sapiens, UniProt P11308 1-479); conditions: protein: recombinant; tags: N-terminal GST; dsDNA, one strand shown
T4 sequence: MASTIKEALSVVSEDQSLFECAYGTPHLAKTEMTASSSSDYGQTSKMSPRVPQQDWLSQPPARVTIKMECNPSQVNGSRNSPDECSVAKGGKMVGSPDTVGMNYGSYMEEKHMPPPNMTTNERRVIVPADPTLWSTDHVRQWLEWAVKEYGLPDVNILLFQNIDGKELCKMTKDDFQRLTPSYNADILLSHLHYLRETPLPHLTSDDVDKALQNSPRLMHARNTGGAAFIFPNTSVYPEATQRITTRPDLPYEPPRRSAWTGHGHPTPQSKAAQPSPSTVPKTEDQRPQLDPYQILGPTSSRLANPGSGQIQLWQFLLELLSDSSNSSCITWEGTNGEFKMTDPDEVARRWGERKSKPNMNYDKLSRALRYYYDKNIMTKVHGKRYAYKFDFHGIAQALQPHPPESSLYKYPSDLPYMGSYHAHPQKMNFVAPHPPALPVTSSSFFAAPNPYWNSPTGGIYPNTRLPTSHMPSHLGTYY
In short: as §1

[5] = target: ELF1 (Homo sapiens, UniProt P32519 1-619); conditions: protein: recombinant; tags: N-terminal GST; dsDNA, one strand shown
Sequence of ELF1 (P32519 whole entry): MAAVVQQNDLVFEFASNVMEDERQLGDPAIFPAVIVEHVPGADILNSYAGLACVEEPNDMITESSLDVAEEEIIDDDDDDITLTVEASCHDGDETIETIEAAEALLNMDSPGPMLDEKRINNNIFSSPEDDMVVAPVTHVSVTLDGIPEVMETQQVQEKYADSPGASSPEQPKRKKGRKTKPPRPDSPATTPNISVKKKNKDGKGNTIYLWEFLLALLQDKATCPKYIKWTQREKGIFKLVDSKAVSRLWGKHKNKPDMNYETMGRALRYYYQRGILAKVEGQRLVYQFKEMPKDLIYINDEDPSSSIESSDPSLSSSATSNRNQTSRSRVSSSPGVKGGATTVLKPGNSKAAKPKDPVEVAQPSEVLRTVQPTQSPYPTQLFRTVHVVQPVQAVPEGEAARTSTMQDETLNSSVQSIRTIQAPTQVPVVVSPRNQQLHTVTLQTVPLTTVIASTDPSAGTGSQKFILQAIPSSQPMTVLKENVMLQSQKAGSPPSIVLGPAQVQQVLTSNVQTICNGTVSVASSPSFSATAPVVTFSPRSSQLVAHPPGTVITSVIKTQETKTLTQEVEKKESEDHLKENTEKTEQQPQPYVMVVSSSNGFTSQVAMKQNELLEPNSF
In short: as §1

[6] = target: T5, EHF (Homo sapiens, UniProt Q9NZC4 1-300); conditions: protein: recombinant; tags: N-terminal GST; dsDNA, one strand shown
T5 sequence: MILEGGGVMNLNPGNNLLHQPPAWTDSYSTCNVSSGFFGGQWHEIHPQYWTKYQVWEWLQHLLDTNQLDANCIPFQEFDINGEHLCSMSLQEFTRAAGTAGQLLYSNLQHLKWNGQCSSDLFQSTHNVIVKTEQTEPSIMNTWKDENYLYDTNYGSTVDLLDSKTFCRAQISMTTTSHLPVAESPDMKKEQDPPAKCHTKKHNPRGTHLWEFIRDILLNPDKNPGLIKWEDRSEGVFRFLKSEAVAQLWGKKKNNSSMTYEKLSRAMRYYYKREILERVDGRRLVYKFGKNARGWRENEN
In short: as §1

[7] = target: SPI1 (Homo sapiens, UniProt P17947 1-270); conditions: protein: recombinant; tags: N-terminal GST; dsDNA, one strand shown
In short: as §1

[8] = target: SPIB (Homo sapiens, UniProt Q01892 1-262); conditions: protein: recombinant; tags: N-terminal GST; dsDNA, one strand shown
Sequence of SPIB (Q01892 whole entry): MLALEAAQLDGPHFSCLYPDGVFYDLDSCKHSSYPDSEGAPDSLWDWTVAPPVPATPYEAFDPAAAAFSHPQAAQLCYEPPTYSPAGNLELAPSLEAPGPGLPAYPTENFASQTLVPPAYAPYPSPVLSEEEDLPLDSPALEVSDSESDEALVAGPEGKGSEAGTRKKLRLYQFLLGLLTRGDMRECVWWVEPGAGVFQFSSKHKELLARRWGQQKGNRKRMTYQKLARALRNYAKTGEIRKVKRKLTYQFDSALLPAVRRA
In short: as §1

[9] = target: T6, ELK3 (Homo sapiens, UniProt P41970 1-407); conditions: protein: recombinant; tags: N-terminal GST; dsDNA, one strand shown
T6 sequence: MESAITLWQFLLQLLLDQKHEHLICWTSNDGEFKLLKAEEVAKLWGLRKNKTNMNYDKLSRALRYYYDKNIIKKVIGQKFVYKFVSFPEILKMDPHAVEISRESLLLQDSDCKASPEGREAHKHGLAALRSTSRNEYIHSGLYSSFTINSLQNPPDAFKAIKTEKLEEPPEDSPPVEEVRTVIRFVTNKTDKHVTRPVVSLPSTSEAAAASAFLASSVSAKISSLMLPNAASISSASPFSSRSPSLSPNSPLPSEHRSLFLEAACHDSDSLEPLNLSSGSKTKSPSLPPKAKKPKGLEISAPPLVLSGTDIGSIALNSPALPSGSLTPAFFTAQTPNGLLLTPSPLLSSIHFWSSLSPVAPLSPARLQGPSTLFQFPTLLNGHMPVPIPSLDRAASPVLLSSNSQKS
In short: as §1

[10] = target: T7, FEV (Homo sapiens, UniProt Q99581 1-238); conditions: protein: recombinant; tags: N-terminal GST; dsDNA, one strand shown
T7 sequence: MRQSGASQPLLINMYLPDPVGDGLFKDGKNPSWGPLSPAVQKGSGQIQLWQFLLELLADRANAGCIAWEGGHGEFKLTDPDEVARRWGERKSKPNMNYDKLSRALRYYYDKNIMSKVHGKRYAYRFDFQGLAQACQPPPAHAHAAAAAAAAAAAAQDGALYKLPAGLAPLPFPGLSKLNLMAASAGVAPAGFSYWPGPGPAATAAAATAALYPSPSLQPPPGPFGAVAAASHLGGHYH
In short: as §1

[11] = target: ETV5 (Homo sapiens, UniProt P41161 1-510); conditions: protein: recombinant; tags: N-terminal GST; dsDNA, one strand shown
Sequence of ETV5 (P41161 whole entry): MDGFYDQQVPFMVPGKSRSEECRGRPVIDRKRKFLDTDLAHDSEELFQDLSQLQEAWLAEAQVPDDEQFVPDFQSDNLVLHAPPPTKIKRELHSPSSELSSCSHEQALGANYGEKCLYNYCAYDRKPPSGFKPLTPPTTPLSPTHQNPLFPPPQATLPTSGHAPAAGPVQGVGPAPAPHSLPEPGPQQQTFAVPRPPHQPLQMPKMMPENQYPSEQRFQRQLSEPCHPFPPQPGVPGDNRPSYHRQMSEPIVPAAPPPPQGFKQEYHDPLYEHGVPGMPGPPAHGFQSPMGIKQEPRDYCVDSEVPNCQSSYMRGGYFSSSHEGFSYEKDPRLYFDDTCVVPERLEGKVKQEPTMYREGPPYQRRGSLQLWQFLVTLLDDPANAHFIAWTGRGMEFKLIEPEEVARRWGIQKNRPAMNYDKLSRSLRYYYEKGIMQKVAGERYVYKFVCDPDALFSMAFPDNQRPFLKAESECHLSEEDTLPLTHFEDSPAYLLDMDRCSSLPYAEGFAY
In short: as §1

[12] = target: HSF1 (Homo sapiens, UniProt Q00613 1-529); conditions: protein: recombinant; tags: N-terminal GST; chain copies: 3; dsDNA, one strand shown
Sequence of HSF1 (Q00613 whole entry): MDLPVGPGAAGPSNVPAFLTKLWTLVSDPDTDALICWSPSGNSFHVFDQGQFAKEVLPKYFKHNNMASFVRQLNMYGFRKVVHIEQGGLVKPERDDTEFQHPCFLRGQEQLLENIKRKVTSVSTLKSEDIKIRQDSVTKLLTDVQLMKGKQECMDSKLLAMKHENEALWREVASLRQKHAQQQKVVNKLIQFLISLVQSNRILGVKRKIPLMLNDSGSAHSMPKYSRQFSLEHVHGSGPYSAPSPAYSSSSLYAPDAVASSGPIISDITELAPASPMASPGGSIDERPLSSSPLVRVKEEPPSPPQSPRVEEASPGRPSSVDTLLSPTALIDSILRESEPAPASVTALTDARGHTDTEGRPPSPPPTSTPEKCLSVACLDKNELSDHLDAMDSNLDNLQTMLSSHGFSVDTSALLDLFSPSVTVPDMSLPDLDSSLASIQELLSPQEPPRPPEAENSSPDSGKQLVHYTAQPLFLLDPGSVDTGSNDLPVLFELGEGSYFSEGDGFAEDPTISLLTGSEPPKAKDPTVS
In short: as §1

[13] = target: T8, SPIC (Homo sapiens, UniProt Q8N5J4 1-248); conditions: protein: recombinant; tags: N-terminal GST; dsDNA, one strand shown
T8 sequence: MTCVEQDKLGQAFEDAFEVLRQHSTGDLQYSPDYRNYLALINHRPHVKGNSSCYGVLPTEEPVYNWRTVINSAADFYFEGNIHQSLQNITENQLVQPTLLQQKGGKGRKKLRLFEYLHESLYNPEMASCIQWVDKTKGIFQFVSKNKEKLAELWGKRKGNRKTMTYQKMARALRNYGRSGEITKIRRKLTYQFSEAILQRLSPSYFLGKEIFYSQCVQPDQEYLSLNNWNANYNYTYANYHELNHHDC
In short: as §1

[14] = target: ELF4 (Homo sapiens, UniProt Q99607 1-663); conditions: protein: recombinant; tags: N-terminal GST; dsDNA, one strand shown
Sequence of ELF4 (Q99607 whole entry): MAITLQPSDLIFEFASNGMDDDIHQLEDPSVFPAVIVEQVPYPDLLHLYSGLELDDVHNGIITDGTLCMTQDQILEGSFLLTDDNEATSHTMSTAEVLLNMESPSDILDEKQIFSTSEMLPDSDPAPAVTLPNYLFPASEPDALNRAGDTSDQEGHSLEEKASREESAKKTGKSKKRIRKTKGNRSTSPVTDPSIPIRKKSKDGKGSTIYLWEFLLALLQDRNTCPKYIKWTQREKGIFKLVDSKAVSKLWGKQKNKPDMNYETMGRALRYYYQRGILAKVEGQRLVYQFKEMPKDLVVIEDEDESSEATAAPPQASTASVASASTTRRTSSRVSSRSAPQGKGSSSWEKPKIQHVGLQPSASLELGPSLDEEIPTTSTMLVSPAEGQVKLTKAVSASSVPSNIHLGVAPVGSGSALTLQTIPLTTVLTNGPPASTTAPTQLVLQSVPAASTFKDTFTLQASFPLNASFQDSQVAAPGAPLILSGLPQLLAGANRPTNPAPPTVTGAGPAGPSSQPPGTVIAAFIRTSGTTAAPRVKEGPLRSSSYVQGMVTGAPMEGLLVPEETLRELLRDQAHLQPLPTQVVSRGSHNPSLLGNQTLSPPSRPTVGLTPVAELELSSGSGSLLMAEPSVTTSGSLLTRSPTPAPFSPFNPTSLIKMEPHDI
In short: as §1

[15] = target: T9, ELK4 (Homo sapiens, UniProt P28324-2 1-405); conditions: protein: recombinant; tags: N-terminal GST; dsDNA, one strand shown
T9 sequence: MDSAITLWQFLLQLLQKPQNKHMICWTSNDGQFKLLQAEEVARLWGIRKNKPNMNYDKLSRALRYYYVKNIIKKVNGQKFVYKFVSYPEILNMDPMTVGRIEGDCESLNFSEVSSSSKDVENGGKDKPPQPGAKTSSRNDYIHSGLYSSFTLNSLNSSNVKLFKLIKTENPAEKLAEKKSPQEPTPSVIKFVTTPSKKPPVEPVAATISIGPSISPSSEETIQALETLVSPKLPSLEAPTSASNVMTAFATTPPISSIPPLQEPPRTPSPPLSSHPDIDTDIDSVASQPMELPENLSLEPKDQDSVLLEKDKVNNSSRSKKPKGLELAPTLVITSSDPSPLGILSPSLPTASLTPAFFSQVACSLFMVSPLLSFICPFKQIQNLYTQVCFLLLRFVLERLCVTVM
In short: as §1

[16] = target: T10, ETV2 (Homo sapiens, UniProt O00321 1-342); conditions: protein: recombinant; tags: N-terminal GST; dsDNA, one strand shown
T10 sequence: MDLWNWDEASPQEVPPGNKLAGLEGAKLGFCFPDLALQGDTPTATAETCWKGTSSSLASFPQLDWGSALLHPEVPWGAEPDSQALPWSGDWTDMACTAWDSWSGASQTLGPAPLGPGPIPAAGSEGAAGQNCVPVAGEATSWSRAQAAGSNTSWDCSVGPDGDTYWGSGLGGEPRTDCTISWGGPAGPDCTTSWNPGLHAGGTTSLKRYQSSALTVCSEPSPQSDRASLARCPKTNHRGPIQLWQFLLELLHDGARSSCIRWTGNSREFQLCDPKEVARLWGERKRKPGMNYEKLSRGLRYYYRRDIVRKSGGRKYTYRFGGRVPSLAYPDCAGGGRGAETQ
In short: as §1

[17] = target: T11, ELF3 (Homo sapiens, UniProt P78545 1-371); conditions: protein: recombinant; tags: N-terminal GST; dsDNA, one strand shown
T11 sequence: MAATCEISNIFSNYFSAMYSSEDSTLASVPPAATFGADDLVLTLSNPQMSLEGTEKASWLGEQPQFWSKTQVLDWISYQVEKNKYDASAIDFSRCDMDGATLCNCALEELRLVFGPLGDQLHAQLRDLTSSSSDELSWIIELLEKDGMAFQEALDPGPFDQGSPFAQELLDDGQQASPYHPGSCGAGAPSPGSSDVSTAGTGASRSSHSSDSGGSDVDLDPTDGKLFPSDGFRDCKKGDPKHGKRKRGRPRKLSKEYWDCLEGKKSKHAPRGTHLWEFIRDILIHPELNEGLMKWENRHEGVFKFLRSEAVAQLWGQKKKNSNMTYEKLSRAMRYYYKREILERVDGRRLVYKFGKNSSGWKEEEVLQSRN
In short: as §1

[18] = target: CRX (Homo sapiens, UniProt O43186 1-299); conditions: protein: recombinant; tags: N-terminal GST; dsDNA, one strand shown
Sequence of CRX (O43186 whole entry): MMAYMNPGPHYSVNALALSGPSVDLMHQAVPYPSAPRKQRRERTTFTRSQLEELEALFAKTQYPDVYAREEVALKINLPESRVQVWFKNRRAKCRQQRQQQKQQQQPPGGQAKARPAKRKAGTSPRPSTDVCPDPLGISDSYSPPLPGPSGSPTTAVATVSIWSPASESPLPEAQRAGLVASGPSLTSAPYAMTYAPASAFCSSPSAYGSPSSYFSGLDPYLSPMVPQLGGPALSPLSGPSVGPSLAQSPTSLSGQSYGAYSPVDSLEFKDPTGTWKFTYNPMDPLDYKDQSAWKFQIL
In short: as §1

[19] = target: ETV1 (Homo sapiens, UniProt P50549 1-477); conditions: protein: recombinant; tags: N-terminal GST; dsDNA, one strand shown
Sequence of ETV1 (P50549 whole entry): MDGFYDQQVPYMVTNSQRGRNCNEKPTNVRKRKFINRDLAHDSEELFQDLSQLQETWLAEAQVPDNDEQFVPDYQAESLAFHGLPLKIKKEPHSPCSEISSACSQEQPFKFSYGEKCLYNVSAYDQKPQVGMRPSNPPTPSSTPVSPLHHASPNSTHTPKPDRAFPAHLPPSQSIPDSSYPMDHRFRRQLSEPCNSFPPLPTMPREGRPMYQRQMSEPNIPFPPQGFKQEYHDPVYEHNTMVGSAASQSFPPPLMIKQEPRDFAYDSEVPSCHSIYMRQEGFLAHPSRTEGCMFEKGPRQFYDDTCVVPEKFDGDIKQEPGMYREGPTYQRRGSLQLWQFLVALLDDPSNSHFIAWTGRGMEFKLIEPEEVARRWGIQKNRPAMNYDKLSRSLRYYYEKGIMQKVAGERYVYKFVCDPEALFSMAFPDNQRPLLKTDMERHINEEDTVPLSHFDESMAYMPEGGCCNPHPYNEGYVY
In short: as §1

In the case of TTTGGA, the binding signal [1] is reported as 1.15 fold enrichment (6-mer frequency, TF over GST control), the binding signal [2] is reported as 1.14 fold enrichment (6-mer frequency, TF over GST control) and the binding signal [3] is reported as 1.24 fold enrichment (6-mer frequency, TF over GST control). The binding signal [4] was 1.11 fold enrichment (6-mer frequency, TF over GST control), the binding signal [5] was 1.18 fold enrichment (6-mer frequency, TF over GST control) and the binding signal [6] was 1.09 fold enrichment (6-mer frequency, TF over GST control). The binding signal [7] was 1.19 fold enrichment (6-mer frequency, TF over GST control), the binding signal [8] was 1.22 fold enrichment (6-mer frequency, TF over GST control) and the binding signal [9] was 1.14 fold enrichment (6-mer frequency, TF over GST control). The binding signal [10] was 1.2 fold enrichment (6-mer frequency, TF over GST control), the binding signal [11] was 1.21 fold enrichment (6-mer frequency, TF over GST control) and the binding signal [12] was 1.48 fold enrichment (6-mer frequency, TF over GST control). The binding signal [13] was 1.28 fold enrichment (6-mer frequency, TF over GST control), the binding signal [14] was 1.12 fold enrichment (6-mer frequency, TF over GST control) and the binding signal [15] was 1.14 fold enrichment (6-mer frequency, TF over GST control). The binding signal [16] was 1.22 fold enrichment (6-mer frequency, TF over GST control), the binding signal [17] was 1.13 fold enrichment (6-mer frequency, TF over GST control) and the binding signal [18] was 1.48 fold enrichment (6-mer frequency, TF over GST control). For the same sequence, the binding signal [19] was 1.24 fold enrichment (6-mer frequency, TF over GST control).

— paper PMC7862700, “An all-to-all approach to the identification of sequence-specific readers for epigenetic DNA modifications on cytosine”
